Hit rate of the full screen: of about 31,000 sequences, about 1,400 (4.5%) were called active.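 The calls were made as follows: active = median seed-adjusted z-score above 1 or below -1; inactive = the rest.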 The full list was thinned out, with actives kept by preference.

A short description of this assay: Novel Modifiers of Survival Motor Neuron (SMN) Protein: Gene Identification via Genome-wide siRNA Screen. The settings on record: HEK293T SMN2-luciferase reporter, siRNA knockdown, 72 h; actives lie on both sides. The procedure, abridged: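 Each of three siRNAs per gene is reverse-transfected (1 pmol) into reporter HEK293T cells whose luciferase output tracks SMN protein level. After 72 h culture, ONE-Glo luminescence is control-normalized, log10-transformed and MAD-standardized; Common Seed Analysis deprioritizes seed-driven hits.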
For orientation: Reporter assays use an easily measured gene product as a stand-in for the process of interest.
For AGAACUCACCUCCUGAUUATT against YY1, the median seed-adjusted z-score is 1.94 (active). As to “GGUGAUCACCAAGAUCAAATT against ADCY3”, the median seed-adjusted z-score was -0.294 (inactive).

Take GAAUAUUCUUGCAGAGUUUTT against WFDC5: the median seed-adjusted z-score was 0 (inactive).

As for GAAACUCUCUUCAAGUCUATT against CKB, the median seed-adjusted z-score is -0.236 (inactive). As for CUAAUUCAACAUUACAUCATT against ZNF550, the median seed-adjusted z-score was 0.131 (inactive). Turning to GGAAAGUUGUGGGUCUAAUTT against SERPINA7, the median seed-adjusted z-score was 0.0925 (inactive). Take CCUGCCCAGAGAUACGAAATT against SMURF1: the median seed-adjusted z-score is -1.4 (active). For GCCUUUAUGUGGACAUUAATT against SLCO2B1, the median seed-adjusted z-score was 0.289 (inactive). As to AAAUCGAUCAGAUCAACAATT against CDC2L1, the median seed-adjusted z-score is -1.14 (active). Consider GGAAGUACCUGAGUGUGCATT against MTCH1, for which the median seed-adjusted z-score is 0 (inactive). For GUAUGUUCCACAUAAUGAATT against CYP19A1, the median seed-adjusted z-score is -0.321 (inactive).

Turning to AGAGGCUGCGGUUCAAAGATT against PTP4A3, the median seed-adjusted z-score is 0.354 (inactive). Regarding AACGCACUCUUCUACGUCATT against NTSR1, the median seed-adjusted z-score was -1.1 (active). As to GCAACUCCUUCCUCGCUAATT against RBM17, the median seed-adjusted z-score is 0 (inactive).

Regarding GACCGGCCGUUCAGAAUGATT against RPUSD1, the median seed-adjusted z-score is 0.327 (inactive).

In the case of CCACAGAUGUGCAUAAACATT against NFKB2, the median seed-adjusted z-score was -0.132 (inactive). On to CAACUGCUACCUUAGCAUATT against RNF133, for which the median seed-adjusted z-score was 0 (inactive). Take GCCUCACGUUUGUCAGUAUTT against WNK3: the median seed-adjusted z-score is -0.466 (inactive).

For the sequence UGCUUAUGAUCAACAUUUATT against LSM3, the median seed-adjusted z-score was -1.36 (active). With CAGUGGAUAUCUUGACCUATT against LDHA the figure was 0.401 (inactive); with CACUAUUGCAUGUAUCGAATT against ARHGAP10, -0.458 (inactive). On to GGCUCAAUAUGGAGGAUUATT against NPR3, for which the median seed-adjusted z-score was -0.436 (inactive).

GAAACUUGAUUGAUCUUUATT against MITF: the median seed-adjusted z-score was -0.249 (inactive). Turning to GGAAAAAUCUAAGAAGCAATT against ZC3H11A, the median seed-adjusted z-score was -0.137 (inactive). Regarding GCACCUAUAUUUACUACUUTT against TTC3, the median seed-adjusted z-score was -1.17 (active). The value for GCGAUGAAAUUGUCGUGUATT against MAP3K9 was -0.498 (inactive); that for CCCGGAUACUUCUGAAGAATT against HNRPDL was -0.68 (inactive). With GAACUGUGAAUUAGAUGUATT against F9 the figure was 0.332 (inactive); with GACAUAUGCAAGAACUAUATT against PSAP, 0.107 (inactive).

As to GAGCUUAGUGAUAAUAUAATT against ANP32E, the median seed-adjusted z-score is -0.0648 (inactive).

Regarding GCUUAUAUGUUACCAUGGATT against COG4, the median seed-adjusted z-score was -0.508 (inactive). The value for GCUGUGCGUUCUUCACAAATT against RAB17 was 0.473 (inactive). The value for GAUACUACCCUGAUCAUAUTT against TMTC3 was 0.266 (inactive); that for GAAAUGUGGUACUAAAGCATT against RALBP1 was -0.0514 (inactive). Regarding AGAGGAUCAAGGUUUUAAATT against APBA2, the median seed-adjusted z-score was 1.66 (active). With CAAGAGCAGUUUAAUAGCATT against BAT3 the figure was 0.567 (inactive). With CCAGAGAAAUGAGAUUGGATT against ZNF195 the figure was 0.0753 (inactive). In the case of GCACUUGUAAGAACUGGUATT against POSTN, the median seed-adjusted z-score is -0.45 (inactive).

For CAGUGUAUCUGAACCUAUUTT against EFTUD1, the median seed-adjusted z-score was -1.39 (active). With GGUGACCGGUUACUUGGGATT against FFAR1 the figure was 0.248 (inactive); with CAAAUGGGACUGUCAAUUATT against REPS2, 0.454 (inactive); with GGACCCAGUAUUUCAGGAATT against SFXN4, -0.174 (inactive).

With GGACCAUAACUCUUACGUATT against RBM26, the median seed-adjusted z-score was -0.967 (inactive).

In the case of GAUGACUUUUGAUAGUGAATT against ODC1, the median seed-adjusted z-score was -1.64 (active). As to GGAGUGCACGAGACAUUCATT against FAH, the median seed-adjusted z-score is -0.0836 (inactive). For the sequence CAAGCUCCAUUUUGAAUCATT against SRR, the median seed-adjusted z-score was -0.256 (inactive). The value for CCAUCCCACUGGUCACAUUTT against SLC7A8 was -0.134 (inactive).

With CGAAGCUAGUGGAACAGUATT against SF3A1, the median seed-adjusted z-score is -1.09 (active).

As to GGCAUUAUCUGGAUCACUUTT against PATE1, the median seed-adjusted z-score was 1.21 (active). In the case of GAAAUGACAUUAGCUGAUUTT against CLIC4, the median seed-adjusted z-score is -0.498 (inactive). The value for GGUUAUAUACCACCUUAUATT against QRSL1 was -0.539 (inactive); that for GCAAGACCGUGAGACAACUTT against SENP7 was 0.547 (inactive); that for GAAGAGUUACUACAGUAAATT against MYT1 was -0.292 (inactive).

On to GAUAGAUCGUUUUAAGAGATT against MST4, for which the median seed-adjusted z-score is 0.343 (inactive). As to GGUUUUUCCGCCAACUAGATT against CAPS, the median seed-adjusted z-score was -1.25 (active).

For GGAAACCAGUGGAUAUUAATT against F11, the median seed-adjusted z-score is -0.0319 (inactive). Consider GCAUCUCUAUUGUAGCCCUTT against GHRHR, for which the median seed-adjusted z-score is 0 (inactive). The value for GGAACUACCAGAUCGGGAATT against MYO9B was -0.0287 (inactive); that for ACCUGUUAAUGGCCUUUGUTT against SLC30A3 was -1.26 (active); that for CCUUGAUAGUGGUCGGGAATT against OSBPL3 was 0.0159 (inactive). The value for GGUUCACUUUGAUAGUACUTT against CLCA4 was 0.186 (inactive). For GGAGCUCUGUUGUGGAGAATT against FCGRT, the median seed-adjusted z-score was -0.00396 (inactive). With GAUCUACACUUGGAUGGAUTT against SAP18 the figure was 2.14 (active); with CCCUUAAUCUACAAUAUCATT against PHTF1, 0.0129 (inactive).

As to GAAGUUUACUUAUCUGGGUTT against PRKAB1, the median seed-adjusted z-score was 0.536 (inactive).

As to GAGUCACAAUUGAUCCGGATT against TOP2A, the median seed-adjusted z-score was -0.187 (inactive). GCAAUUUCUUGUUUCGUUATT against SLC9A6: the median seed-adjusted z-score is -0.0831 (inactive).

As to UCUCUACAACAAAAUUUAATT against POLR2L, the median seed-adjusted z-score was -1.19 (active).

With GGAUAUCCGCCUUCACAGATT against BAG4, the median seed-adjusted z-score is 0.111 (inactive).

(Values after PubChem BioAssay AID1347426 (Functional Genomics Laboratory (NCATS/FGL), 2020).)
